These results are taken from PubChem BioAssay (NCATS).

Structures are written as SMILES. Inconclusive results are not listed. Where a call stands in place of a potency, no number is given. Calls of active or inactive are those of the source. The call rests on the fitted dose curve; in most records, active means well fitted cell-killing curve with a large enough effect; inconclusive means small, poorly fitted or top-dose-only effect, or effect the other way; inactive means no such curve, though single readings can be large or run the other way.
Potency means the concentration at half of the fitted maximal effect.

The test in a line: Quantitative High-Throughput drug screen in 47 multiple myeloma cell lines against the NCATS MIPE library collection: LP1_DSMZ cell viability assay (AID 1918982). Further: nearly all actives have a fitted effect of over 35% in size. Conditions: LP1 myeloma viability, CellTiter-Glo ATP luminescence, 48 h; series mostly up to 45.8 µM. Summed up:
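qHTS format: cells plated (500/well), pin-dosed with MIPE 4.0 compounds, kept 48 h at 37 °C. Readout was CellTiter-Glo luminescence, median RLU.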
In general terms: In ATP-based viability assays light output follows the ATP content of the culture.
Turning to `COc1ccc2c(c1)c(CC(=O)O)c(C)n2C(=O)c1ccc(Cl)cc1`, the Potency entry is “inactive”.
Regarding `CCOC(=O)C(C)(C)Oc1ccc(Cl)cc1`, the Potency result is “inactive”.
Consider `Nc1c2c(nc3ccccc13)CCCC2`, for which the Potency result was “inactive”.
For `CC(C)(Oc1ccc(C2CC2(Cl)Cl)cc1)C(=O)O` (stereo not drawn), the Potency result is “inactive”.
As for `CCOC(=O)c1ncn2c1CN(C)C(=O)c1cc(F)ccc1-2`, the Potency result is “inactive”.
The entry for `Clc1ccc2nsnc2c1NC1=NCCN1` is “inactive”; for `Cc1cc(C(C)(C)C)c(O)c(C)c1CC1=NCCN1` it is “inactive”.
In the case of `Cc1cnc(C(=O)NCCc2ccc(S(=O)(=O)NC(=O)NC3CCCCC3)cc2)cn1`, the Potency was 20.9 µM (active).
Regarding `CC(C)Cc1ccc(C(C)C(=O)O)cc1` (stereo not drawn), the Potency entry was “inactive”.
The figure for `C[C@@H]1CC(=O)NN=C1c1ccc(NN=C(C#N)C#N)cc1` is 20.9 µM (active); for `CC(COc1ccccc1)N(CCCl)Cc1ccccc1` (stereo not drawn) it is “inactive”.
For `CC12CC3CC(C)(C1)CC(N)(C3)C2`, the Potency entry was “inactive”.
For the compound `Cn1c(=O)c2c(ncn2C)n(C)c1=O`, the Potency result is “inactive”.
The result for `NS(=O)(=O)c1cc2c(cc1Cl)NCNS2(=O)=O` reads “inactive”; that for `CCOC(=O)Nc1ccc(NCc2ccc(F)cc2)nc1N`, “inactive”; that for `CC(CCc1ccc(O)cc1)NCCc1ccc(O)c(O)c1` (stereo not drawn), 20.9 µM (active).
For the compound `NC(=O)OCC(COC(N)=O)c1ccccc1`, the Potency result is “inactive”.
The figure for `COc1cc2nc(N3CCN(C(=O)C4COc5ccccc5O4)CC3)nc(N)c2cc1OC` (stereo not drawn) is 11.8 µM (active).
